Data as given in PubChem BioAssay AID686959 (The Scripps Research Institute Molecular Screening Center, 2013).
Active and inactive are the calls of the source. Cut-off not given; nearly all actives show IC50 up to about 8.1 µM.

Assay: small molecules binding CAG repeat RNA – biochemical, fluorescence, dose response (AID 686959)
Conditions: r(CAG) RNA repeat binding
With `CC/C(=N\NC(=O)c1ccccc1O)c1c(O)n(C2CCCCC2)c(=O)[nH]c1=O` the IC50 was 0.452 µM (active).
With `C/C(=N\NC(=O)c1ccccc1O)c1c(O)n(C2CCCCC2)c(=O)[nH]c1=O` the IC50 was 0.45 µM (active).
With `O=C(N/N=C/c1c(O)n(CCC2=CCCCC2)c(=S)[nH]c1=O)c1ccccc1` the IC50 was 2.04 µM (active).
